Rows were chosen to be rich in hits. Some 19% of all compounds tested hit in one or more screens of this group.
TDP1 cell noCPT: qHTS for Inhibitors of human tyrosyl-DNA phosphodiesterase 1 (TDP1): qHTS in cells in absence of CPT; hit rate 15% among 420,000; DT40 Tdp1-/- hTDP1 cells, no CPT, ATP luminescence, 48 h; AID 686978, 2013; Potency, µM (top dose mostly 46.2 µM), usual class: inhibitors; note: nearly all actives have a fitted effect of over 55% in size
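Cells were dispensed at 400 per well, compounds added by pin tool, plates incubated ≥48 hr at 37 °C, then CellTiter-Glo added for 30 min at room temperature before luminescence reading. Line: DT40 Tdp1-/- complemented with hTDP1; camptothecin omitted.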
HT1080 IDH1KD tx: toxicity to HT-1080 IDH1 knockdown cells (counter line); AID 686971; hit rate 2% among 360,000; HT-1080 IDH1 knockdown viability, ATP luminescence, 48 h; Potency, µM (titrated, usually from 46.1 µM), usual class: cytotoxic
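After a 2 h attachment period, IDH1KD HT-1080 cells took pin-transferred compound for 48 h at 37 °C; ATP-based luminescence after 10 min room-temperature reagent incubation reported viability.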
IL1B secr inh: blocks inflammasome-driven IL-1 beta release. AID 743279. activity change, % at 57.5 µM. THP-1 LPS/ATP IL-1B secretion, AlphaLISA, 16 h; hits give low values. hit rate 4.7% among 360,000; in the data active = activity change below about -50%; inconclusive = mostly about -30% to -49%
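THP-1 cells pretreated 1 hr with compounds (up to 57.5 uM final), then stimulated with LPS (250 ng/mL final) plus ATP (1.25 mM final); secreted IL-1B measured by AlphaLISA after 16 hr, decreased signal indicating inhibition.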
DT40 TDP1 CPT: DT40-hTDP1 cell growth loss with CPT; chicken DT40 Tdp1-/-;hTDP1 cells + 20 nM CPT, ATP luminescence, 48 h; Potency, µM (doses to about 46.2 µM), most hits filed as inhibitors; hit rate 12% among 420,000; note: nearly all actives have a fitted effect of over 55% in size
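Chicken DT40 Tdp1-/- cells complemented with human TDP1, 400 cells/well, exposed to compounds plus 20 nM camptothecin for at least 48 h at 37 C; viability read as ATP content by CellTiter-Glo luminescence.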
HT1080NT lethal: kills 2HG-producing HT-1080-NT fibrosarcoma cells; HT-1080-NT fibrosarcoma viability, CellTiter-Glo ATP luminescence, 48 h; Potency, µM (highest dose often 46.1 µM), most hits filed as cytotoxic; hit rate 1.6% among 360,000;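 note: NT is the 2HG producing partner of a matched IDH1 knockdown line; nearly all actives have a fitted effect of over 55% in size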
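HT-1080-NT; 750 cells/well; 5% FBS RPMI; 48 h compound, 37 degrees C; CellTiter-Glo luminescence; curve fitting and curve-class assignment.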
Hits are given with their value; [ ] = dose if it differs, or a comment. Unless noted, calls come from the whole dose curve; as a rule, active = well fitted curve in the direction sought with a large enough effect; inconclusive = small, poorly fitted or top-dose-only effect, or another doubt; inactive = no such curve, though single readings can be large; an effect the other way counts as inactive or inconclusive.

How did COc1ccccc1N1CCN(C(=O)c2cc3cc(Cl)ccc3[nH]2)CC1 do in these assays?
TDP1 cell noCPT: 18µM; HT1080 IDH1KD tx: inactive; IL1B secr inh: inactive; DT40 TDP1 CPT: 16µM; HT1080NT lethal: inactive

How did COc1ccc(C(=O)O)cc1S(=O)(=O)Nc1ccccc1Cc1ccccc1 do in these assays?
TDP1 cell noCPT: inactive; HT1080 IDH1KD tx: inactive; IL1B secr inh: inactive; DT40 TDP1 CPT: inactive; HT1080NT lethal: inactive

Results for CC(C)(C)NC(=O)C(c1ccccc1)n1c(=O)c(-c2cc3ccccc3[nH]2)nc2ccccc21 (stereo unspecified) ?
TDP1 cell noCPT: inconclusive; HT1080 IDH1KD tx: inconclusive; IL1B secr inh: inactive; DT40 TDP1 CPT: inconclusive; HT1080NT lethal: inconclusive

Results for OCCN1CCN(c2ncnc3c2ncn3[C@H]2CN(Cc3ccc(F)cc3)C[C@@H](CO)O2)CC1 ?
TDP1 cell noCPT: inconclusive; HT1080 IDH1KD tx: inactive; IL1B secr inh: inactive; DT40 TDP1 CPT: inconclusive; HT1080NT lethal: inactive

Results for O=C(Nc1ccc(Oc2c(F)c(F)c(F)c(F)c2F)cc1)OC1CCN2Cc3ccccc3N=C12 (stereo unspecified) ?
TDP1 cell noCPT: 2.31µM; HT1080 IDH1KD tx: inconclusive; IL1B secr inh: -94.9; DT40 TDP1 CPT: 5.17µM; HT1080NT lethal: inconclusive

What do the screens show for `CSc1ncc2c(n1)-c1ccccc1N(Cc1ccccc1C)S2(=O)=O`?
TDP1 cell noCPT: inactive; DT40 TDP1 CPT: inconclusive

How did CCCN(c1c(C)n(C)n(-c2ccccc2)c1=O)S(=O)(=O)c1ccc(C)cc1 do in these assays?
TDP1 cell noCPT: inconclusive; DT40 TDP1 CPT: inactive

Results for COc1ccc([N+](=O)[O-])cc1NC(=O)c1cncc(Br)c1 ?
TDP1 cell noCPT: inactive; HT1080 IDH1KD tx: inactive; IL1B secr inh: inactive; DT40 TDP1 CPT: inactive; HT1080NT lethal: inactive

How did Cc1ccc(N=C/C(C(=O)C(F)(F)F)=C(\O)c2ccco2)cc1Cl do in these assays?
TDP1 cell noCPT: inactive; HT1080 IDH1KD tx: inactive; IL1B secr inh: inactive; DT40 TDP1 CPT: inactive; HT1080NT lethal: inactive

What do the screens show for `Cc1cc(=O)c2cc(Br)ccc2n1CC(=O)NCc1ccccc1`?
TDP1 cell noCPT: inconclusive; HT1080 IDH1KD tx: inactive; IL1B secr inh: inactive; DT40 TDP1 CPT: inconclusive; HT1080NT lethal: inactive

How did COc1ccc2cnn(CCOc3cc(C)ccc3C(C)C)c(=O)c2c1OC do in these assays?
TDP1 cell noCPT: 16µM; HT1080 IDH1KD tx: inactive; IL1B secr inh: inactive; DT40 TDP1 CPT: 16µM; HT1080NT lethal: inactive

How did CCCCN1CC(=O)N2[C@H](c3ccc(OC)cc3)[C@@H]3C(=O)N(CC)C(=O)[C@@H]3[C@]2(C)C1=O do in these assays?
TDP1 cell noCPT: inactive; HT1080 IDH1KD tx: inactive; IL1B secr inh: inactive; DT40 TDP1 CPT: inactive; HT1080NT lethal: inactive

How did O=C1CNC(=S)N1Cc1ccc(F)cc1 do in these assays?
TDP1 cell noCPT: inactive; HT1080 IDH1KD tx: inactive; IL1B secr inh: inactive; DT40 TDP1 CPT: inactive; HT1080NT lethal: inactive

How did CN(Cc1ccccc1)S(=O)(=O)c1cccs1 do in these assays?
TDP1 cell noCPT: inactive; HT1080 IDH1KD tx: inactive[9.24 µM]; IL1B secr inh: inactive; DT40 TDP1 CPT: inactive; HT1080NT lethal: inactive

What do the screens show for `O=[N+]([O-])c1ccc(Oc2ccc(S(=O)(=O)N3CCCCC3)cc2)cc1`?
TDP1 cell noCPT: 15µM; HT1080 IDH1KD tx: inactive; IL1B secr inh: inactive; DT40 TDP1 CPT: 16µM; HT1080NT lethal: inactive

What do the screens show for `Cc1cc(N/N=C/c2c(O)ccc3ccccc23)nc(-c2ccccc2O)n1`?
TDP1 cell noCPT: 2.6µM; HT1080 IDH1KD tx: inconclusive; IL1B secr inh: inactive; DT40 TDP1 CPT: 8.2µM; HT1080NT lethal: inconclusive

Results for O=C(Nc1nnc([C@@H]2C[C@H](O)[C@@H](CO)O2)s1)c1c(F)cccc1F ?
TDP1 cell noCPT: inactive; HT1080 IDH1KD tx: inactive; IL1B secr inh: -56; DT40 TDP1 CPT: inactive; HT1080NT lethal: inactive

What do the screens show for `Cn1c(O)c(C2=c3ccccc3=NC2=O)[nH]c1=S`?
TDP1 cell noCPT: inactive; HT1080 IDH1KD tx: inactive; IL1B secr inh: inactive; DT40 TDP1 CPT: inactive; HT1080NT lethal: inactive

How did CCCCCCN1CCN(C2CN(Cc3ccc(F)cc3)S(=O)(=O)C2)CC1 (stereo unspecified) do in these assays?
TDP1 cell noCPT: inconclusive; HT1080 IDH1KD tx: inactive; IL1B secr inh: inactive; DT40 TDP1 CPT: inconclusive; HT1080NT lethal: inactive

Results for COc1ccc(OC)c(C2=Nn3c(nnc3-c3cccc(OC(C)C)c3)SC2)c1 ?
TDP1 cell noCPT: 11.6µM; HT1080 IDH1KD tx: inactive; IL1B secr inh: inactive; DT40 TDP1 CPT: 13µM; HT1080NT lethal: inactive

How did Cc1ccc(C)c(Nc2cc(C)nc(-c3ccccc3O)n2)c1 do in these assays?
TDP1 cell noCPT: 5.8µM; HT1080 IDH1KD tx: inconclusive; IL1B secr inh: inactive; DT40 TDP1 CPT: 6.5µM; HT1080NT lethal: inconclusive

Results for C=CCNc1nc2cc(-c3ccccc3C)sc2c(=O)n1C ?
TDP1 cell noCPT: 10µM; HT1080 IDH1KD tx: 9.2µM; IL1B secr inh: inactive; DT40 TDP1 CPT: 15µM; HT1080NT lethal: 15µM

Results for CC(O)(c1ccccc1)c1nc(-c2cc3ccccc3o2)cs1 (stereo unspecified) ?
TDP1 cell noCPT: 13µM; HT1080 IDH1KD tx: inconclusive; IL1B secr inh: inactive; DT40 TDP1 CPT: 23.1µM; HT1080NT lethal: inconclusive

What do the screens show for `O=C(COc1ccc(C(=O)c2ccccc2)cc1)NC1CCCCCC1`?
TDP1 cell noCPT: 16.4µM; HT1080 IDH1KD tx: inactive; IL1B secr inh: inactive; DT40 TDP1 CPT: 25.9µM; HT1080NT lethal: inactive

Results for COc1ccc(OC)c(C2Nc3c(Cl)ccc(C(=O)O)c3C3C=CCC32)c1 (stereo unspecified) ?
TDP1 cell noCPT: inconclusive; HT1080 IDH1KD tx: inconclusive; IL1B secr inh: -57; DT40 TDP1 CPT: inconclusive; HT1080NT lethal: inconclusive

What do the screens show for `CC(CC(=O)N1CCc2ccccc21)S(=O)(=O)c1ccc2c(c1)NC(=O)CO2` (stereo unspecified)?
TDP1 cell noCPT: inactive; HT1080 IDH1KD tx: inactive; IL1B secr inh: inactive; DT40 TDP1 CPT: inactive; HT1080NT lethal: inactive

Results for CCN1CCN(C(=O)c2cnn(-c3cccc(C)c3)c2C2CCN(C(=O)OC(C)(C)C)CC2)CC1 ?
TDP1 cell noCPT: inconclusive; DT40 TDP1 CPT: 21µM

Results for Cc1occc1-c1nnc(SCC(=O)N2c3ccccc3CCc3ccccc32)n1C ?
TDP1 cell noCPT: inactive; HT1080 IDH1KD tx: inactive; IL1B secr inh: inactive; DT40 TDP1 CPT: inactive; HT1080NT lethal: inactive

How did CN(C)CCNC(=O)CCn1nc(-c2ccc(Cl)cc2)ccc1=O do in these assays?
TDP1 cell noCPT: inactive; HT1080 IDH1KD tx: inactive; IL1B secr inh: inactive; DT40 TDP1 CPT: inactive; HT1080NT lethal: inactive

Bioassay records from PubChem BioAssay.
